Assay results published in the supplement of paper PMC11732987, “Enantioselective OTUD7B fragment discovery through chemoproteomics screening and high-throughput optimisation” (Communications Chemistry, 2025).

Key:
Assay in all cases: log2 ratio of Biotin-Ahx-Ub-VS probe labelling (fragment/DMSO); higher = less target engagement (more negative = stronger competition), active = hit call of the paper (q ≤ 0.05, log2 ratio ≤ -1)
Conditions in all cases: compound concentration: 200 uM; treatment time: 3 h
USP34 = USP34 (UniProt Q70CQ2)
In short: (§1)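 Fragment (200 µM) or vehicle was incubated for 3 h with triplicate HEK293T lysate samples of 495 µg, which were then treated with Biotin-Ahx-Ub-VS at 0.5 µM final for 1 h. Labelled DUBs were enriched on NeutrAvidin, digested with LysC and trypsin, and analysed by diaPASEF LC-MS/MS. Values are average log2 fragment/vehicle ratios from an unpaired t-test on global-median-normalised Spectronaut label-free quantities, using proteins with ≥2 unique peptides.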

USP36 = target: T1, USP36 (UniProt Q9P275)
T1 sequence (whole entry): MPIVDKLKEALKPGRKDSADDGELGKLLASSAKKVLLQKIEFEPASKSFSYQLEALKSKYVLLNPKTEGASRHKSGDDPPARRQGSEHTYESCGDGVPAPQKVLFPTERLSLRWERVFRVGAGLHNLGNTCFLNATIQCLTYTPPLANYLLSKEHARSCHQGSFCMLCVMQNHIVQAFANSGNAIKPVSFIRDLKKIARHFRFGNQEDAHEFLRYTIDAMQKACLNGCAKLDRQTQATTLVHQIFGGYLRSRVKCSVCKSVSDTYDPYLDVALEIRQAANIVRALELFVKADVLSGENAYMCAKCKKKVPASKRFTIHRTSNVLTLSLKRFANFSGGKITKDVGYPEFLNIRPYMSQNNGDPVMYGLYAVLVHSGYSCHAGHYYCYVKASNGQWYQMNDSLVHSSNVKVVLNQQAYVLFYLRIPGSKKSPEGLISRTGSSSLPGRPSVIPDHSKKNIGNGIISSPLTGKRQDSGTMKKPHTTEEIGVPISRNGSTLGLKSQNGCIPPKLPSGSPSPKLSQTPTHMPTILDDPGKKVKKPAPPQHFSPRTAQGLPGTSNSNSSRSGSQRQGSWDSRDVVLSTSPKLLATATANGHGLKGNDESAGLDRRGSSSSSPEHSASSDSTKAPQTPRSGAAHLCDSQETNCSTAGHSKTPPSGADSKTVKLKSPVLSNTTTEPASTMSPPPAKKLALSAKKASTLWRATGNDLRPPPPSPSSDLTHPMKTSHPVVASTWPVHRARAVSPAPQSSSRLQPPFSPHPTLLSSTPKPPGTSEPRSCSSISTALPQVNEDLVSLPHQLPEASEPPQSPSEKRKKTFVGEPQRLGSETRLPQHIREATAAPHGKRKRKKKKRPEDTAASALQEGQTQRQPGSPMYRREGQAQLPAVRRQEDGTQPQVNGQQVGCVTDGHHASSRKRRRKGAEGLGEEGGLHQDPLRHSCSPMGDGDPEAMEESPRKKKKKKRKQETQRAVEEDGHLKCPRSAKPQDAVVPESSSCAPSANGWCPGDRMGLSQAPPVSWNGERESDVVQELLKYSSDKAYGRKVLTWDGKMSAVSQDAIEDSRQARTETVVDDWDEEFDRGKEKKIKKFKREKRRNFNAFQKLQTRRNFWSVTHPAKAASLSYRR
In short: as §1

USP38 = target: T2, USP38 (UniProt Q8NB14)
T2 sequence (whole entry): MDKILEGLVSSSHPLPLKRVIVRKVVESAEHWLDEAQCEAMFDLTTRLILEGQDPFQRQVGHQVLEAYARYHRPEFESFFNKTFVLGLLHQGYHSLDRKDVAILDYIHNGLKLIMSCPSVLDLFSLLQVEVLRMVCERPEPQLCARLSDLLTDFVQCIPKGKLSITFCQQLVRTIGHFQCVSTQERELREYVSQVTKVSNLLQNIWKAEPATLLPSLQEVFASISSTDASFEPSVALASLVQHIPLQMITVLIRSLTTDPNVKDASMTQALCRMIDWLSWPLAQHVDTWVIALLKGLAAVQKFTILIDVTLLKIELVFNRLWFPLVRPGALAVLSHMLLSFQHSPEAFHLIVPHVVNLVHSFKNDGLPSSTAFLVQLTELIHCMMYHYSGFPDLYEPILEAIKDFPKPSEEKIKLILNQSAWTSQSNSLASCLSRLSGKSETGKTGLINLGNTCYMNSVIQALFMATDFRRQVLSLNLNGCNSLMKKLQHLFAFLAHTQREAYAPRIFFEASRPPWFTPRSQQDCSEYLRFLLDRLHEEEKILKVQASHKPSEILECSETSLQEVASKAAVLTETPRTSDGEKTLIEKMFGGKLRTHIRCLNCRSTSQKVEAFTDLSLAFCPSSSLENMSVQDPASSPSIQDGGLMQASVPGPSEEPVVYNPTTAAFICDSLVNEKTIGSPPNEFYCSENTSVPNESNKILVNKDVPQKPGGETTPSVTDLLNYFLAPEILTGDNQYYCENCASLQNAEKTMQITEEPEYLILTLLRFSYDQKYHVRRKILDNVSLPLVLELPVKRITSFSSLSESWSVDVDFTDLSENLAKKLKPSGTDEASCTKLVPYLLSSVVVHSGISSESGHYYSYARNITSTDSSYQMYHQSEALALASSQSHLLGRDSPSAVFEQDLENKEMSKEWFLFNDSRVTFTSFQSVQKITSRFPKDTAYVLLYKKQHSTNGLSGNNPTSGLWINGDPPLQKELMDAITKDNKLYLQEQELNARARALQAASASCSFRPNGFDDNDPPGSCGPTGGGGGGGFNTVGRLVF
In short: as §1

USP39 = target: T3, USP39 (UniProt Q53GS9)
T3 sequence (whole entry): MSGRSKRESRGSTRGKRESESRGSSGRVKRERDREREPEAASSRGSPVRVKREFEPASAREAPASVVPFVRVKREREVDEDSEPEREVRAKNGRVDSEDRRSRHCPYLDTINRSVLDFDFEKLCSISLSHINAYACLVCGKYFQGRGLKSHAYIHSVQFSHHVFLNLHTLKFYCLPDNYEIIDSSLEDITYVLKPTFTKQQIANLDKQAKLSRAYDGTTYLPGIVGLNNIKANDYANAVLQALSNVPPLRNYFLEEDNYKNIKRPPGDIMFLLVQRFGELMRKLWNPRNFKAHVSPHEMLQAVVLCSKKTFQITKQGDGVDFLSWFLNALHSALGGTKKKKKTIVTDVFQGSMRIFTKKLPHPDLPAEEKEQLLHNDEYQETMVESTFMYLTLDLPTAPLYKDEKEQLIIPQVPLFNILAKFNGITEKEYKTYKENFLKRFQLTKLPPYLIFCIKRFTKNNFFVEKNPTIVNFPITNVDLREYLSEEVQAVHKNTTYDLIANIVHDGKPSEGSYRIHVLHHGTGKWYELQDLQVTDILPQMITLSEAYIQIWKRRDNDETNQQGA
In short: as §1

USP4 = target: T4, USP4 (UniProt Q13107)
T4 sequence (whole entry): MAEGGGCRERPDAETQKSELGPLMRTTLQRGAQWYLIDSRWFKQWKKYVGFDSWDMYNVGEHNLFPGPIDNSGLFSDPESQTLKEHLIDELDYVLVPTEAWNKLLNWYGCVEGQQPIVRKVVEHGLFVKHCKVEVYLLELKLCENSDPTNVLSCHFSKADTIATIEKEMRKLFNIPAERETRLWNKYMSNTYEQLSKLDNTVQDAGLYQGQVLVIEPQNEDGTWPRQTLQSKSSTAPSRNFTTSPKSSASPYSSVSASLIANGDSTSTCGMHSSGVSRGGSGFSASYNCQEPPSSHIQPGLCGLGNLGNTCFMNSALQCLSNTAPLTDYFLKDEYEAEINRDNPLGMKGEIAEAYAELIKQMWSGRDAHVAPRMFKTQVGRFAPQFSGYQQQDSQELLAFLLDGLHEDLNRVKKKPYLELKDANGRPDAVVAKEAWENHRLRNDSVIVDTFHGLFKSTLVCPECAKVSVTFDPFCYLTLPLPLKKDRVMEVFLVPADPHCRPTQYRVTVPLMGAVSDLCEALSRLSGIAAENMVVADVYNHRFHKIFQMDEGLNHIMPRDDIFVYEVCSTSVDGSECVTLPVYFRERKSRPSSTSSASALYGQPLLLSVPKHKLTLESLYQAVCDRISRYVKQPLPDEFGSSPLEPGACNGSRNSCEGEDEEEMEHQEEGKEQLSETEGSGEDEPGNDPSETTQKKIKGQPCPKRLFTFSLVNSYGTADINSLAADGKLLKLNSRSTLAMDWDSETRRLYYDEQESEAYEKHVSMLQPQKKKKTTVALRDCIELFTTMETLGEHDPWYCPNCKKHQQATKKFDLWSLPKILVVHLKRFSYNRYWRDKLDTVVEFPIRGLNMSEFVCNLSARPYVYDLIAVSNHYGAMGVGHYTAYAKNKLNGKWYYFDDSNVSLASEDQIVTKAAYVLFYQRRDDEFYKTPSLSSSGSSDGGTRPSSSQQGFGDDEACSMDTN
In short: as §1

Measured: log2 ratio of Biotin-Ahx-Ub-VS probe labelling

Sequence of USP34 (Q70CQ2 whole entry, the tested form may be a part): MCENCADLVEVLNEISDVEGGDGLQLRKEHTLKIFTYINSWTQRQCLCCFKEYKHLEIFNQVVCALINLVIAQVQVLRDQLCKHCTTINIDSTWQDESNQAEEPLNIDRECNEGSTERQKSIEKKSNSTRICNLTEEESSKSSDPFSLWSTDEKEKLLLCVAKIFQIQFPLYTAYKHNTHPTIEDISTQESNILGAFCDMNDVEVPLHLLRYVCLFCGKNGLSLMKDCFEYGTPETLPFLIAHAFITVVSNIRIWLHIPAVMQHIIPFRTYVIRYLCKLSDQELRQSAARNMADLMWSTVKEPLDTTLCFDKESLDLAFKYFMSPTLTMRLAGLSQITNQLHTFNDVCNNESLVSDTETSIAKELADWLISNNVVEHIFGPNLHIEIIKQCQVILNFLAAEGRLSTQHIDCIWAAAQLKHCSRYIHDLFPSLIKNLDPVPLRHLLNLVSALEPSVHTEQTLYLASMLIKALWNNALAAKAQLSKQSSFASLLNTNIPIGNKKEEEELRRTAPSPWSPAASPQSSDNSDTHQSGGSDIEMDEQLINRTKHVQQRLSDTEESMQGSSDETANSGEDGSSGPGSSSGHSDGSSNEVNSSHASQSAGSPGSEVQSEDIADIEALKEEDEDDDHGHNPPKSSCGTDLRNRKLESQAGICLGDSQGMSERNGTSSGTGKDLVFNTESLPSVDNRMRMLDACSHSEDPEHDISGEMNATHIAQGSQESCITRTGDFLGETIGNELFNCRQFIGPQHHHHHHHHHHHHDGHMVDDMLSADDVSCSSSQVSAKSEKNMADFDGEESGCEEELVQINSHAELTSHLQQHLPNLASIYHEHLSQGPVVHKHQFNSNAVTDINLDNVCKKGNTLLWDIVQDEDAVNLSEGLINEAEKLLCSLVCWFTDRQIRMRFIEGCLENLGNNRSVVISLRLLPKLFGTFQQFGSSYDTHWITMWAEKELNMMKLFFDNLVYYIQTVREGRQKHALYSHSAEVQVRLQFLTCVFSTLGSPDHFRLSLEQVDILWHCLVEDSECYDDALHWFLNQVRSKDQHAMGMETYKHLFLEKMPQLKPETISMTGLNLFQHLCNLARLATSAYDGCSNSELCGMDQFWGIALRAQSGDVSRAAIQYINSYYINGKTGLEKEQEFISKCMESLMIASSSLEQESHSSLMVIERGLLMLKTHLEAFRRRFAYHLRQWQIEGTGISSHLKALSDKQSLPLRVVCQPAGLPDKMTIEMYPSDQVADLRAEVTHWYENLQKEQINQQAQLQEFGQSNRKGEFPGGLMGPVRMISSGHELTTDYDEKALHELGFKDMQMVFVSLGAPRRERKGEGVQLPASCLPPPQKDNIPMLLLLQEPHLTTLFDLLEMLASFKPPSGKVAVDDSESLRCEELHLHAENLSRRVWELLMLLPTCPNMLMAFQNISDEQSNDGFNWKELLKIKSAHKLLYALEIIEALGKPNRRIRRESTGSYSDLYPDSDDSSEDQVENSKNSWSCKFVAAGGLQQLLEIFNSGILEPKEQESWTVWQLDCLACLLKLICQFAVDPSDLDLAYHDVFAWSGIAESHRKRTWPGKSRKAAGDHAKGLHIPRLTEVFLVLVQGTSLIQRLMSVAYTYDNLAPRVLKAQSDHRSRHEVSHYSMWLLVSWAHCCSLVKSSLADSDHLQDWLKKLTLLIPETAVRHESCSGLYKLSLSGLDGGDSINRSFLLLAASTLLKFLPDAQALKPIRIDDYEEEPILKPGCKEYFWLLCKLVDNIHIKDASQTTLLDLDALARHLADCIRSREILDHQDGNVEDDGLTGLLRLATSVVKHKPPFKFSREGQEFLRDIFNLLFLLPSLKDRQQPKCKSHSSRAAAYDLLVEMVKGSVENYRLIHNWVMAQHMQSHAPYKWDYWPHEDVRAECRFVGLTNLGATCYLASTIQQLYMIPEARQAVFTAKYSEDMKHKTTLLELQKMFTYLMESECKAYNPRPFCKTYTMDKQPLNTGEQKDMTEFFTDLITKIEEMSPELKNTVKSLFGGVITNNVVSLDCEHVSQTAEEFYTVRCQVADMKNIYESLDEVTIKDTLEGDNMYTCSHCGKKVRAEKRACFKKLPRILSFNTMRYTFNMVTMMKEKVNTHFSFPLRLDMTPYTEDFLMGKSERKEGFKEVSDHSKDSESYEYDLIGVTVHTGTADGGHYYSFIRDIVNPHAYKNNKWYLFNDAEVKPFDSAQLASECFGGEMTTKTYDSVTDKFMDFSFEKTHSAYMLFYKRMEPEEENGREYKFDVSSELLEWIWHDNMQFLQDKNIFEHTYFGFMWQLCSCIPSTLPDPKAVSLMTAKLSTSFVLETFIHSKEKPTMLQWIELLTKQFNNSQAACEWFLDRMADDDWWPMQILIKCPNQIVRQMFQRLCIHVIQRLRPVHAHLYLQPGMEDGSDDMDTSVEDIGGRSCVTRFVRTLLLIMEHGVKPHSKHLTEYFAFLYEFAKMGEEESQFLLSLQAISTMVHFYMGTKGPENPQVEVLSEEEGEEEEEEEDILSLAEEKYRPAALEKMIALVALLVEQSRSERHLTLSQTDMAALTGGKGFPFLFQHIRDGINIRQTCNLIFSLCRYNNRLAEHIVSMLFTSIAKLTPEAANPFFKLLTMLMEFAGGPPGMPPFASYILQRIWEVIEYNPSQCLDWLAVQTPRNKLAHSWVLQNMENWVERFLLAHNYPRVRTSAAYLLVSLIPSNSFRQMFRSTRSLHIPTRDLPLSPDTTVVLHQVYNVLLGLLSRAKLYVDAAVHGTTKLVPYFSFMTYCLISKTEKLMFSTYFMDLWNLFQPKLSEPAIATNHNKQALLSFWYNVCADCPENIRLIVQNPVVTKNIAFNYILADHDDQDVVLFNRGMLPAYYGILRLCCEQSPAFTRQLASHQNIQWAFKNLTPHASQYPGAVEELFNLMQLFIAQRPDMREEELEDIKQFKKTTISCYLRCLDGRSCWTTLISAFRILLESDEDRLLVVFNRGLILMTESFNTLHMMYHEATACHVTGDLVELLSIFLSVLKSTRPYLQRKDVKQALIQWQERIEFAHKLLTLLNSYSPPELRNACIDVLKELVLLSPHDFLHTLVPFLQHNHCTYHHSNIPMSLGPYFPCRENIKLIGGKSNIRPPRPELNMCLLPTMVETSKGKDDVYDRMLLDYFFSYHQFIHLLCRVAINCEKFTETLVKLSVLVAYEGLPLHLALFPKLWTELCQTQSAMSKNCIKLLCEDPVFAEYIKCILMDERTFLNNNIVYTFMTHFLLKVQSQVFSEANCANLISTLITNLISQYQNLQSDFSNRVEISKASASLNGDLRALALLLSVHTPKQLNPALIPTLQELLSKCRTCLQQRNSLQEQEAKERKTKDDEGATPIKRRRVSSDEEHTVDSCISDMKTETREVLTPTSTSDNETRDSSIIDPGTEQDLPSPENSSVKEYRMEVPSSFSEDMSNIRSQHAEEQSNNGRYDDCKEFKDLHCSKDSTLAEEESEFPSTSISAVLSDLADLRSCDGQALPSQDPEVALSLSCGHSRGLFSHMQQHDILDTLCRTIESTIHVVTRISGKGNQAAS

O=C(CCl)N1CCC(C(=O)N2CCCCCC2)CC1
inactive: USP34 -0.0554 | USP36 -0.258 | USP38 -0.135 | USP39 -0.143 | USP4 0.128
